Measured values reported in PubChem BioAssay.
Activity calls are given as the source filed them.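 How the source made its calls, unless noted: active means normalized viability below 100% at a tested concentration; inactive means the rest.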

How the values were obtained:
[1] = sensitizers of A549 cells to miR-34 induction, primary screen, imaging, A549 dox-inducible miR-34, nuclei and caspase counts (AID 1347080;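 active means compounds whose cell count with miR-34 switched on is under 0.7 times the count with it off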); conditions: A549 miR-34 inducible, Hoechst nuclei count, 48 h
[2] = survival rescue of mitochondrial mutant cells in low glucose, primary screen, MELAS cybrids, Rieske KO mouse fibroblasts, CellTiter-Glo (AID 1508586;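 active means mean z-score across replicates of 1.96 or higher in either the MELAS or the Rieske mutant cell line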;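 further: z relative to plate mean and SD of compound and empty wells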)
[3] = ovarian cancer cell viability with rucaparib, profiling panel, oncology-focused library, rucaparib conditional (AID 1508598); conditions: patient-derived ovarian cancer cells, CellTiter-Glo viability, 144 h, stronger effect = lower value
[4] = stronger effect = lower value, cell number ratio, induced over uninduced
[5] = measured here: relative caspase fold change +Dox/-Dox
[6] = measured here: total cells with miR-34 induction, stronger effect = lower value
[7] = measured here: total cells without miR-34 induction
[8] = MELAS cybrid survival, CellTiter-Glo 48 h, stronger effect = higher value
[9] = Rieske KO mouse fibroblast survival, CellTiter-Glo 72 h
[10] = at 0.000305 µM, OCI-C5x cells, with rucaparib 10 µM, 100% = cells with rucaparib alone
[11] = at 0.000305 µM, OCI-C5x cells, without rucaparib
[12] = at 0.000305 µM, OCI-P5x cells, with rucaparib 20 µM, 100% = cells with rucaparib alone
[13] = at 0.000305 µM, OCI-P5x cells, without rucaparib
[14] = at 0.00122 µM, OCI-C5x cells, with rucaparib 10 µM, 100% = cells with rucaparib alone
[15] = at 0.00122 µM, OCI-C5x cells, without rucaparib
[16] = at 0.00122 µM, OCI-P5x cells, with rucaparib 20 µM, 100% = cells with rucaparib alone
[17] = at 0.00122 µM, OCI-P5x cells, without rucaparib
[18] = at 0.00488 µM, OCI-C5x cells, with rucaparib 10 µM, 100% = cells with rucaparib alone
[19] = at 0.00488 µM, OCI-C5x cells, without rucaparib
[20] = at 0.00488 µM, OCI-P5x cells, with rucaparib 20 µM, 100% = cells with rucaparib alone
[21] = at 0.00488 µM, OCI-P5x cells, without rucaparib
[22] = at 0.0195 µM, OCI-C5x cells, with rucaparib 10 µM, 100% = cells with rucaparib alone
[23] = at 0.0195 µM, OCI-C5x cells, without rucaparib
[24] = at 0.0195 µM, OCI-P5x cells, with rucaparib 20 µM, 100% = cells with rucaparib alone
[25] = at 0.0195 µM, OCI-P5x cells, without rucaparib
[26] = at 0.0781 µM, OCI-C5x cells, with rucaparib 10 µM, 100% = cells with rucaparib alone
[27] = at 0.0781 µM, OCI-C5x cells, without rucaparib
[28] = at 0.0781 µM, OCI-P5x cells, with rucaparib 20 µM, 100% = cells with rucaparib alone
[29] = at 0.0781 µM, OCI-P5x cells, without rucaparib
[30] = at 0.313 µM, OCI-C5x cells, with rucaparib 10 µM, 100% = cells with rucaparib alone
[31] = at 0.313 µM, OCI-C5x cells, without rucaparib
[32] = at 0.313 µM, OCI-P5x cells, with rucaparib 20 µM, 100% = cells with rucaparib alone
[33] = at 0.313 µM, OCI-P5x cells, without rucaparib
[34] = at 1.25 µM, OCI-C5x cells, with rucaparib 10 µM, 100% = cells with rucaparib alone
[35] = at 1.25 µM, OCI-C5x cells, without rucaparib
[36] = at 1.25 µM, OCI-P5x cells, with rucaparib 20 µM, 100% = cells with rucaparib alone
[37] = at 1.25 µM, OCI-P5x cells, without rucaparib
[38] = at 5 µM, OCI-C5x cells, with rucaparib 10 µM, 100% = cells with rucaparib alone
[39] = at 5 µM, OCI-C5x cells, without rucaparib
[40] = at 5 µM, OCI-P5x cells, with rucaparib 20 µM, 100% = cells with rucaparib alone
[41] = at 5 µM, OCI-P5x cells, without rucaparib

CC(C)(C)C(=O)Nc1ccc2c(c1)C(=O)C(=O)c1ccccc1-2
0.69: fold change [1, 5]
-7.92: z-score [2, 9]
inactive: fold change [1, 4] 1.31 | z-score [2, 8] 0.258 | viability [3, 10] 109% | viability [3, 11] 109% | viability [3, 14] 127% | viability [3, 15] 103% | viability [3, 18] 116% | viability [3, 19] 114% | viability [3, 22] 119% | viability [3, 23] 112% | viability [3, 26] 118% | viability [3, 27] 113% | viability [3, 31] 112% | viability [3, 34] 114% | viability [3, 35] 113% | viability [3, 36] 103% | viability [3, 37] 104% | viability [3, 39] 107%
active: viability [3, 12] 95.2% | viability [3, 13] 90.7% | viability [3, 16] 99.1% | viability [3, 17] 91.1% | viability [3, 20] 78.7% | viability [3, 21] 63.1% | viability [3, 24] 79% | viability [3, 25] 64.3% | viability [3, 28] 63.5% | viability [3, 29] 45.6% | viability [3, 30] 81.1% | viability [3, 32] 29.6% | viability [3, 33] 18.8% | viability [3, 38] 70.9% | viability [3, 40] 2.26% | viability [3, 41] 7.62%
636: cell count [1, 7]
833: cell count [1, 6]

CCOC(=O)c1[nH]c2cc(Cl)ccc2c1C(C(=O)NC(C)(C)C)N(C=O)Cc1ccc(Cl)cc1 (centres undefined)
-1.07: z-score [2, 9]
active: viability [3, 12] 75.1% | viability [3, 13] 82% | viability [3, 16] 66.5% | viability [3, 17] 73% | viability [3, 20] 67.1% | viability [3, 21] 64.8% | viability [3, 24] 69.4% | viability [3, 25] 63.9% | viability [3, 28] 96.7% | viability [3, 32] 99.6% | viability [3, 33] 99.6% | viability [3, 40] 62%
0.584: fold change [1, 5]
2780: cell count [1, 7]
2750: cell count [1, 6]
inactive: fold change [1, 4] 0.989 | z-score [2, 8] -0.405 | viability [3, 10] 118% | viability [3, 11] 105% | viability [3, 14] 112% | viability [3, 15] 113% | viability [3, 18] 113% | viability [3, 19] 104% | viability [3, 22] 110% | viability [3, 23] 116% | viability [3, 26] 114% | viability [3, 27] 102% | viability [3, 29] 103% | viability [3, 30] 108% | viability [3, 31] 106% | viability [3, 34] 111% | viability [3, 35] 105% | viability [3, 36] 103% | viability [3, 37] 102% | viability [3, 38] 116% | viability [3, 39] 120% | viability [3, 41] 101%

Cc1cc(C)c(S(=O)(=O)n2cc(C)cc2C)c(C)c1
7540: cell count [1, 6]
0.313: z-score [2, 9]
8180: cell count [1, 7]
inactive: fold change [1, 4] 0.922 | z-score [2, 8] -0.318 | viability [3, 10] 109% | viability [3, 11] 106% | viability [3, 12] 102% | viability [3, 13] 104% | viability [3, 14] 121% | viability [3, 15] 104% | viability [3, 18] 116% | viability [3, 19] 101% | viability [3, 20] 106% | viability [3, 21] 101% | viability [3, 22] 112% | viability [3, 24] 105% | viability [3, 26] 128% | viability [3, 27] 102% | viability [3, 30] 122% | viability [3, 31] 109% | viability [3, 32] 101% | viability [3, 34] 113% | viability [3, 36] 106% | viability [3, 37] 102% | viability [3, 38] 122% | viability [3, 39] 110% | viability [3, 40] 101% | viability [3, 41] 102%
0.448: fold change [1, 5]
active: viability [3, 16] 97.6% | viability [3, 17] 96% | viability [3, 23] 94% | viability [3, 25] 97.2% | viability [3, 28] 99.3% | viability [3, 29] 97.7% | viability [3, 33] 98.8% | viability [3, 35] 94.4%

C[C@]12C[C@@]3(O)O[C@@H](O1)[C@]1(COC(=O)c4ccccc4)[C@H]3C[C@@]12OC1OC(CO)C(O)C(O)C1O (some centres undefined)
8970: cell count [1, 6]
0.575: fold change [1, 5]
-0.113: z-score [2, 9]
10300: cell count [1, 7]
inactive: fold change [1, 4] 0.87 | z-score [2, 8] -0.445

NC(=O)c1noc(C(CCCC2CCCCC2)CC(=O)NO)n1 (centres undefined)
inactive: fold change [1, 4] 0.791 | z-score [2, 8] -0.42
1.15: fold change [1, 5]
8580: cell count [1, 7]
6790: cell count [1, 6]
-1.85: z-score [2, 9]

OCCn1cc(-c2ccc3c(c2)CCC3=NO)c(-c2ccncc2)n1
0.852: fold change [1, 5]
inactive: fold change [1, 4] 1.01 | z-score [2, 8] -0.459 | viability [3, 10] 116% | viability [3, 11] 107% | viability [3, 14] 114% | viability [3, 15] 113% | viability [3, 16] 103% | viability [3, 18] 120% | viability [3, 20] 103% | viability [3, 21] 101% | viability [3, 22] 116% | viability [3, 23] 121% | viability [3, 24] 102% | viability [3, 25] 101% | viability [3, 26] 115% | viability [3, 27] 122% | viability [3, 29] 103% | viability [3, 30] 118% | viability [3, 31] 125% | viability [3, 34] 118% | viability [3, 35] 131% | viability [3, 38] 124% | viability [3, 39] 137%
7730: cell count [1, 7]
active: viability [3, 12] 91.8% | viability [3, 13] 92.8% | viability [3, 17] 92.9% | viability [3, 19] 92.1% | viability [3, 28] 99% | viability [3, 32] 95.5% | viability [3, 33] 93.7% | viability [3, 36] 90.7% | viability [3, 37] 96.5% | viability [3, 40] 88.8% | viability [3, 41] 98%
7830: cell count [1, 6]
0.407: z-score [2, 9]
